In PubChem BioAssay (NCATS):
Several values for one entry are separate records, joined by “and”; a condition that tells them apart may be missing. Identical values can stand only once. Results filed as inconclusive are left out. A number with no mark means an inactive call. Calls follow the shape of the dose curve; as a rule, active = well fitted cell-killing curve with a large enough effect; inconclusive = small, poorly fitted or top-dose-only effect, or effect the other way; inactive = flat fitted curve, though single readings scatter.

Assay: qHTS assay for cell viability of HEK293 cells (AID 743288); also: nearly all actives have a fitted effect of over 50% in size
Conditions: ATP luminescence (CellTiter-Glo), 18 h; max response: hits give low values
Excerpt: National Center for Advancing Translational Sciences [NCATS]
NIH Chemical Genomics Center [NCGC]
U.S. Environmental Protection Agency [EPA]
National Institutes of Environmental Health Sciences [NIEHS]
National Toxicology Program [NTP]
U.S. Food and Drug Administration [FDA]
The CellTiter-Glo Luminescent Cell Viability Assay (Promega, Madison, WI) is a homogeneous method to determine the number of viable cells in culture based on quantitation of the ATP present, which signals the presence of metabolically active cells. This cell viability assay was used to screen environmental chemicals in the Hek293 cell line.
Tox21 Assay Protocol Summary:
Cell viability after compound treatment was measured using a luciferase-coupled ATP quantitation assay (CellTiter-Glo viability assay, Promega, Madison, WI) in parental HEK293 cells. Total intracellular ATP content corresponds to the number of metabolically competent cells after compound treatment. The cells were dispensed at 2,000 cells/5 uL/well in 1,536-well white/solid bottom assay plates using a Flying Reagent Dispenser (Aurora Discovery, San Diego, CA). The cells were incubated a minimum of 5 h at 37 C, followed by the addition of 23 nL of compounds dissolved in DMSO, positive controls or DMSO only using a pintool work station (Kalypsys, San Diego, CA). The assay plates were incubated for 18 h at 37 C, followed by the addition of 5 uL/well of CellTiter-Glo reagent. After 30 min incubation at room temperature, the luminescence intensity of the plates was measured using a ViewLux plate reader (PerkinElmer, Shelton, CT).
% is scaled to controls: 0 for no effect and ±100 for the full control effect.

Which max response does the source give for OCl here?
The max response was -19.9%.

With CO[C@@H]1[C@H](OC(=O)/C=C/C=C/C=C/C=C/C(=O)O)CC[C@]2(CO2)[C@H]1[C@@]1(C)O[C@@H]1CC=C(C)C as the compound, how does the max response read?
The max response was -10.5%.

With [O-][N+](=Nc1ccccc1)c1ccccc1 as the compound, how does the max response read?
The max response was -0.626%.

With OB(O)O as the compound, how does the max response read?
Its max response is -3.91% and 5.45%.

For OCCOCCOCCO, which max response is on record?
Its max response is -2.87% and -1.37%.

With CCCCCCCCCCCCCCCCCC(=O)OC[C@@H](O)[C@H]1OC[C@H](O)[C@H]1O as the compound, how does the max response read?
The max response was -11.8%.

For CC(C)O, which max response is on record?
The max response was -16.4%.

Which max response does the source give for Cc1ncc[nH]1 here?
The max response was -10.6%.

With C[C@H](CCC(=O)O)[C@H]1CC[C@H]2[C@@H]3CC[C@@H]4C[C@H](O)CC[C@]4(C)[C@H]3C[C@H](O)[C@]12C as the compound, how does the max response read?
Its max response is 3.72%.

Which max response does the source give for OCC(O)CO here?
Its max response is 1.91% and -2.54%.

For Oc1cccc(O)c1O, which max response is on record?
Its max response is -17.5%.

With CC(C)CCCCCCc1ccc(O)cc1 as the compound, how does the max response read?
Its max response is -15.7%.

With CCOC(C)OCC as the compound, how does the max response read?
Its max response is 7.3%.

With C[Si](C)(C)O[Si](C)(C)C as the compound, how does the max response read?
Its max response is -0.467%.

For OC[C@H]1O[C@@H]2O[C@H]3[C@H](O)[C@@H](O)[C@@H](O[C@H]4[C@H](O)[C@@H](O)[C@@H](O[C@H]5[C@H](O)[C@@H](O)[C@@H](O[C@H]6[C@H](O)[C@@H](O)[C@@H](O[C@H]7[C@H](O)[C@@H](O)[C@@H](O[C@H]1[C@H](O)[C@H]2O)O[C@@H]7CO)O[C@@H]6CO)O[C@@H]5CO)O[C@@H]4CO)O[C@@H]3CO, which max response is on record?
The max response was -12.8% and 1.56%.

For CC(C)(C)CC(C)(C)c1ccc(OCCO)cc1, which max response is on record?
Its max response is -25.1%.

Which max response does the source give for CC1=CCC2CC1C2(C)C (stereo not given) here?
The max response was -5.13%.

Which max response does the source give for NCCO/C=C/[C@H](N)C(=O)O here?
The max response was -5.56%.

Which max response does the source give for C=CC(C)(O)CC/C=C(\C)CCC=C(C)C (stereo not given) here?
Its max response is -7.81%.

For Nc1ccc(N=Nc2ccccc2)c(N)n1, which max response is on record?
Its max response is -23.5% and -25.3%.

Which max response does the source give for CCCCC here?
Its max response is -0.392%.

For C=C(C)C1CC=C(C)CC1 (stereo not given), which max response is on record?
Its max response is -3.42% and -10.2%.

Which max response does the source give for Oc1ccc(/C=C/c2cc(O)cc(O)c2)cc1 here?
The max response was -22.7% and -15%.

For C/C=C/C=C/C(=O)O, which max response is on record?
The max response was 0.0589%.

For O=P(O)(O)O, which max response is on record?
Its max response is -7.47%.

For COC(=O)c1ccccc1O, which max response is on record?
The max response was -4.62% and -2.27%.

With c1ccc2ccccc2c1 as the compound, how does the max response read?
The max response was -14.2% and 4.14%.

For NC(N)=O, which max response is on record?
The max response was 0.964%.

With ClC(Cl)Cl as the compound, how does the max response read?
Its max response is -2%.

Which max response does the source give for CN(CCO)CC(O)Cn1cnc2c1c(=O)n(C)c(=O)n2C (stereo not given) (tested in a mixture with another compound) here?
The max response was -3.27%.

Which max response does the source give for OCc1ccccc1 here?
The max response was 7.92%.

For CCCCO, which max response is on record?
The max response was 11.1% and -7.83%.

Which max response does the source give for CC/C=C\C/C=C\C/C=C\CCCCCCCC(=O)O here?
Its max response is -4.87%.

With O=c1n(CC2CO2)c(=O)n(CC2CO2)c(=O)n1CC1CO1 (stereo not given) as the compound, how does the max response read?
Its max response is -25.2% and -21.7%.

For NCCN, which max response is on record?
The max response was -4.96%.

With Nc1ncnc2c1ncn2[C@H]1CC[C@@H](CO)O1 as the compound, how does the max response read?
Its max response is -8.27% and 0.717%.

With CC(C)CCC[C@@H](C)[C@H]1CC[C@H]2[C@@H]3CC=C4C[C@@H](O)CC[C@]4(C)[C@H]3CC[C@]12C as the compound, how does the max response read?
The max response was -8.56%.

Which max response does the source give for C[C@H](CCC(=O)O)[C@H]1CC[C@H]2[C@@H]3[C@H](O)C[C@@H]4C[C@H](O)CC[C@]4(C)[C@H]3C[C@H](O)[C@]12C here?
Its max response is -4.94%.

For O.O.O.O.O.O.O.O=S(=O)([O-])[O-].[Co+2], which max response is on record?
The max response was 1.41%.

Which max response does the source give for Cc1ccc(S(=O)(=O)O)cc1C here?
The max response was 0.0836%.
